Measurements taken from PubChem BioAssay (Tox21).
Several values for one entry are separate records, joined by “and”; a condition that tells them apart may be missing. Identical values can stand only once. Inconclusive results are not listed. Entries that show only a call come without a potency. Some structures have more than one record in an assay (separate samples or runs), and their calls can disagree. Activity calls are given as the source filed them. Unless noted, calls follow the shape of the dose curve; as a rule, active = well fitted curve in the direction sought with a large enough effect in the repeat runs; inconclusive = weak or mixed curves; inactive = no such curve, though single readings can be large; an effect the other way counts as inactive or inconclusive.

Columns and labels:
[1] = qHTS assay to identify aromatase inhibitors - cell viability counter screen (AID 743084);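 also: cells stimulated with testosterone during compound exposure; nearly all actives have a fitted effect of over 55% in size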; also: potency is read from the fitted curve at half-maximal effect
[2] = target: Aryl hydrocarbon receptor (Homo sapiens) (UniProt P35869); assay: qHTS assay to identify small molecule that activate the aryl hydrocarbon receptor (AhR) signaling pathway (AID 743085); also: nearly all actives have a fitted effect of over 15% in size; also: potency is read from the fitted curve at half-maximal effect;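 as to activation: HG2L7.5c1 human HepG2 liver cells with stably integrated DRE-driven firefly reporter; series mostly up to about 70 µM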
How it was run: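 Luminescence (ONE-Glo) from a dioxin-responsive-element luciferase reporter in HG2L7.5c1 HepG2 cells after 24 hr compound exposure at 37C; viability measured by CellTiter-Fluor fluorescence beforehand.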

[3] = qHTS assay to identify small molecule that activate the aryl hydrocarbon receptor (AhR) signaling pathway - cell viability counter screen (AID 743086); also: nearly all actives have a fitted effect of over 45% in size; also: potency is read from the fitted curve at half-maximal effect
How it was run: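 HepG2-AhR-luc (HG2L7.5c1) cells, 4000/well, were preincubated 5 h at 37C, exposed to compound in qHTS format for 24 hr at 37C, then given CellTiter-Fluor for 30 min; viability was read as fluorescence in the reporter wells.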

[4] = qHTS assay to identify small molecule antagonists of the peroxisome proliferator-activated receptor gamma (PPARg) signaling pathway - cell viability counter screen (AID 743194); also: nearly all actives have a fitted effect of over 55% in size; also: potency is read from the fitted curve at half-maximal effect
How it was run: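 PPARg-UAS-bla HEK293H cells were plated, rested 5 h at 37 C, then treated with compounds plus rosiglitazone (50 nM final) for 17 h at 37 C; viability was then read by CellTiter-Glo luminescence after 30 min at room temperature.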

[5] = qHTS assay for small molecule agonists of the antioxidant response element (ARE) signaling pathway (AID 743202; active = well fitted activation curve with a large enough effect in the signal ratio in the repeat runs, not every such curve was filed as active; the % refers to the signal ratio; also: potency is read from the fitted curve at half-maximal effect)
How it was run: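 Read-out: LiveBLAzer B/G FRET substrate fluorescence after 2 h at room temperature, following 16 h compound treatment at 37 C of HepG2 cells carrying an ARE-driven beta-lactamase reporter.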

[6] = qHTS assay for small molecule agonists of the antioxidant response element (ARE) signaling pathway - cell viability counter screen (AID 743203; calls by dose curve; also: nearly all actives have a fitted effect of over 55% in size; also: potency is read from the fitted curve at half-maximal effect)
How it was run: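 Cells (ARE-bla HepG2, 2,000/well) receive DMSO-dissolved compounds after a 5 hrs rest. Plates incubate 16 hrs at 37C/5% CO2. CellTiter-Glo luminescence is then recorded after 30 min at room temperature.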

[7] = qHTS assay for small molecule activators of the heat shock response signaling pathway - cell viability counter screen (AID 743209); also: nearly all actives have a fitted effect of over 50% in size; also: potency is read from the fitted curve at half-maximal effect
How it was run: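 Quantitative HTS format, Tox21 10K library. HeLa cells carrying an HSE-driven beta-lactamase reporter were treated 5 h at 37 C, then assessed for viability by CellTiter-Glo luminescence.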

[8] = qHTS assay to identify small molecule agonists of the peroxisome proliferator-activated receptor delta (PPARd) signaling pathway - cell viability counter screen (AID 743211); also: nearly all actives have a fitted effect of over 55% in size; also: potency is read from the fitted curve at half-maximal effect
How it was run: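 Viability was measured as CellTiter-Glo luminescence (30 min, room temperature) in the same wells as the beta-lactamase readout. GeneBLAzer PPARd UAS-bla HEK293H cells received compound after 5 h plating and were incubated 17 h at 37 C.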

[9] = qHTS assay to identify small molecule antagonists of the peroxisome proliferator-activated receptor delta (PPARd) signaling pathway - cell viability counter screen (AID 743213); also: nearly all actives have a fitted effect of over 50% in size; also: potency is read from the fitted curve at half-maximal effect
How it was run: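 CellTiter-Glo was added to PPARd-bla HEK293H wells following 17 h compound treatment in the presence of 300 nM L165041. Luminescence was recorded after 30 min at room temperature.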

[10] = qHTS assay to identify small molecule agonists of the farnesoid-X-receptor (FXR) signaling pathway - cell viability counter screen (AID 743218); also: nearly all actives have a fitted effect of over 45% in size; also: potency is read from the fitted curve at half-maximal effect
How it was run: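 In GeneBLAzer FXR-UAS-bla HEK 293T cells, compounds act for 16 h at 37 C. Cell viability is then scored in the reporter wells by CellTiter-Glo, 30 min at RT, luminescence.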

[11] = qHTS assay to identify small molecule antagonists of the farnesoid-X-receptor (FXR) signaling pathway - cell viability counter screen (AID 743221; active = well fitted cell-killing curve with a large enough effect in the repeat runs, not every such curve was filed as active; also: nearly all actives have a fitted effect of over 50% in size; also: potency is read from the fitted curve at half-maximal effect)
How it was run: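 Cytotoxicity counter screen run in the FXR-bla reporter wells: HEK 293T cells exposed to compound with 50 uM (final) chenodeoxycholic acid for 16 h, 37 C, then viability measured by CellTiter-Glo luminescence after 30 min, room temperature.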

[12] = target: Peroxisome proliferator-activated receptor delta (Homo sapiens) (UniProt Q03181); assay: qHTS assay to identify small molecule antagonists of the peroxisome proliferator-activated receptor delta (PPARd) signaling pathway (AID 743215; active = well fitted inhibition curve with a large enough effect in the signal ratio in the repeat runs, not every such curve was filed as active; the % refers to the signal ratio;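 also: cells stimulated with agonist L165041 at 300 nM final during compound exposure; series mostly up to about 62 µM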)
How it was run: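 Antagonist-mode beta-lactamase reporter screen: HEK293H cells with UAS-bla under PPARd control, stimulated by 300 nM L165041 (final) alongside test compound for 17 h at 37 C, then FRET fluorescence after 2 h substrate incubation.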

[13] = target: Bile acid receptor (Homo sapiens) (UniProt Q96RI1); assay: qHTS assay to identify small molecule antagonists of the farnesoid-X-receptor (FXR) signaling pathway (AID 743217; active = well fitted inhibition curve with a large enough effect in the signal ratio in the repeat runs, not every such curve was filed as active; the % refers to the signal ratio; also: potency is read from the fitted curve at half-maximal effect)
How it was run: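 Beta-lactamase reporter under UAS control in HEK 293T cells; compound exposure 16 h at 37 °C in the presence of chenodeoxycholic acid (50 uM final); signal from B/G FRET substrate after 2 h at room temperature.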

[14] = target: Bile acid receptor (Homo sapiens) (UniProt Q96RI1); assay: qHTS assay to identify small molecule agonists of the farnesoid-X-receptor (FXR) signaling pathway (AID 743220; active = well fitted activation curve with a large enough effect in the signal ratio in the repeat runs, not every such curve was filed as active; the % refers to the signal ratio)
How it was run: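 Beta-lactamase reporter under UAS control in GeneBLAzer FXR HEK 293T cells (5000/well) measured with LiveBLAzer FRET substrate after 2 h at room temperature. Compound exposure lasted 16 h at 37C.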

[15] = target: Vitamin D3 receptor (Homo sapiens) (UniProt P11473); assay: qHTS assay to identify small molecule antagonists of the vitamin D receptor (VDR) signaling pathway (AID 743223; active = well fitted inhibition curve with a large enough effect in the signal ratio in the repeat runs, not every such curve was filed as active; the % refers to the signal ratio; also: potency is read from the fitted curve at half-maximal effect)
How it was run: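 Antagonist mode: compound added to VDR-bla cells alongside agonist 1alpha,25-dihydroxyvitamin D3 (3 nM final), incubation 16 h at 37C. Read-out is LiveBLAzer FRET fluorescence, 2 h at room temperature.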

[16] = target: Peroxisome proliferator-activated receptor gamma (Homo sapiens) (UniProt P37231); assay: qHTS assay to identify small molecule agonists of the peroxisome proliferator-activated receptor gamma (PPARg) signaling pathway (AID 743094; active = well fitted activation curve with a large enough effect in the signal ratio in the repeat runs, not every such curve was filed as active; the % refers to the signal ratio)
How it was run: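 Stably transfected HEK293H cells (GeneBLAzer PPARg UAS-bla) were incubated with test substances for 17 h at 37C after a 5 h pre-incubation; beta-lactamase activity was then detected by FRET substrate fluorescence.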

[17] = qHTS assay for small molecule activators of the heat shock response signaling pathway (AID 743210; active = well fitted activation curve with a large enough effect in the signal ratio in the repeat runs, with a control signal flat, not every such curve was filed as active; the % refers to the signal ratio; also: series mostly up to about 63 µM)
How it was run: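 HSE-bla HeLa cells (beta-lactamase reporter under heat shock response elements) were exposed to compounds for 5 h at 37 C, then loaded with LiveBLAzer B/G FRET substrate for 2.5 h at room temperature before fluorescence reading.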

[18] = target: Peroxisome proliferator-activated receptor delta (Homo sapiens) (UniProt Q03181); assay: qHTS assay to identify small molecule agonists of the peroxisome proliferator-activated receptor delta (PPARd) signaling pathway (AID 743212; calls by dose curve)
How it was run: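 GeneBLAzer PPARd UAS-bla HEK293H cells (beta-lactamase reporter under UAS control), plated and rested 5 h at 37 C, then exposed to compounds in DMSO at 37 C; LiveBLAzer B/G FRET substrate added, 2 h room temperature, fluorescence read.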

[19] = target: Vitamin D3 receptor (Homo sapiens) (UniProt P11473); assay: qHTS assay to identify small molecule agonists of the vitamin D receptor (VDR) signaling pathway (AID 743222; calls by dose curve)
How it was run: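 Agonist activity measured in VDR-bla reporter cells. Exposure 16 h, 37C, 5% CO2; detection by B/G FRET substrate, 2 h RT.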

[20] = target: Peroxisome proliferator-activated receptor gamma (Homo sapiens) (UniProt P37231); assay: qHTS assay to identify small molecule antagonists of the peroxisome proliferator-activated receptor gamma (PPARg) signaling pathway (AID 743191; calls by dose curve; also: series mostly up to about 63 µM; nearly all actives have a fitted effect of over 30% in size)
How it was run: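 GeneBLAzer PPARg UAS-bla HEK293H cells carrying a UAS-driven beta-lactamase reporter were plated at 3000 cells/well, preincubated 5 h at 37C, then given compound for 17 h at 37C; LiveBLAzer B/G FRET substrate was read after 1 h at room temperature.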

Chain of Peroxisome proliferator-activated receptor gamma (Homo sapiens) (P37231 whole entry, looked up): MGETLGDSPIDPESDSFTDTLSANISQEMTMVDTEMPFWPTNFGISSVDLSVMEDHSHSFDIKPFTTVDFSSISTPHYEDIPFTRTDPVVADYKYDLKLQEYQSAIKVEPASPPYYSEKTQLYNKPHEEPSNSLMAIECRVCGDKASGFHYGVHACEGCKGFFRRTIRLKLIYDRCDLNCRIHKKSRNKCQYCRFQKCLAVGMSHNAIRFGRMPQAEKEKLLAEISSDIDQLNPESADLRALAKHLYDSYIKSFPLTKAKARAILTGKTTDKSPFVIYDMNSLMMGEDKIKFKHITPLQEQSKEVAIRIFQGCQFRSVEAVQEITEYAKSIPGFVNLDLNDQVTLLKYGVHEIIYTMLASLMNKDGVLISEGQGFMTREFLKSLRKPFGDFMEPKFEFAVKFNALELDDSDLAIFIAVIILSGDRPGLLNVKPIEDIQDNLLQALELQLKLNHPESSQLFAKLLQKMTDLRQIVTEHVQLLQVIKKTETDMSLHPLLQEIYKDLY
Chain of Peroxisome proliferator-activated receptor delta (Homo sapiens) (Q03181 whole entry, looked up): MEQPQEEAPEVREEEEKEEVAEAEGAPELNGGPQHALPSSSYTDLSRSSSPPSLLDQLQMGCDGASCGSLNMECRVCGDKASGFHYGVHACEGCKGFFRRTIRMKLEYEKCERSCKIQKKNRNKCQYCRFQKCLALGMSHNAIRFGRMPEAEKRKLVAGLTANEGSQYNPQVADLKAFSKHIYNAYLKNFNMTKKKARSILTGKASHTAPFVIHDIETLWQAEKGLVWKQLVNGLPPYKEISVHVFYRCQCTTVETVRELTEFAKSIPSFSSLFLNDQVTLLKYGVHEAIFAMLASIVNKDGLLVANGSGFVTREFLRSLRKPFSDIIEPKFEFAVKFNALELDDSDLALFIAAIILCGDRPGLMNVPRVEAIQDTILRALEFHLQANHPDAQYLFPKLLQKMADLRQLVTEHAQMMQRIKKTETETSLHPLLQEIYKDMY
Chain of Vitamin D3 receptor (Homo sapiens) (P11473 whole entry, looked up): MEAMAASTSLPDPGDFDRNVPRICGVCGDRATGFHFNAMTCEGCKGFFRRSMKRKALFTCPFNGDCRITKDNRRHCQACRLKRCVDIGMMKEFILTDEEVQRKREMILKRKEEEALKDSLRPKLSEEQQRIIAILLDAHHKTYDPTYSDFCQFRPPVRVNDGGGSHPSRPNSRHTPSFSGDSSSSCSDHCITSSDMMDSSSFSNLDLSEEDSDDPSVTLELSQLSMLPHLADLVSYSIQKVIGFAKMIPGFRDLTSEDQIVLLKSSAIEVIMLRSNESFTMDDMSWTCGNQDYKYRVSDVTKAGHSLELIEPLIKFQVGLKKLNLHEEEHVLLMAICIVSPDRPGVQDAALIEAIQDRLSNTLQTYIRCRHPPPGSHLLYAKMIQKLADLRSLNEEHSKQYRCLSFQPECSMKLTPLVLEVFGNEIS
Chain of Bile acid receptor (Homo sapiens) (Q96RI1 whole entry, looked up): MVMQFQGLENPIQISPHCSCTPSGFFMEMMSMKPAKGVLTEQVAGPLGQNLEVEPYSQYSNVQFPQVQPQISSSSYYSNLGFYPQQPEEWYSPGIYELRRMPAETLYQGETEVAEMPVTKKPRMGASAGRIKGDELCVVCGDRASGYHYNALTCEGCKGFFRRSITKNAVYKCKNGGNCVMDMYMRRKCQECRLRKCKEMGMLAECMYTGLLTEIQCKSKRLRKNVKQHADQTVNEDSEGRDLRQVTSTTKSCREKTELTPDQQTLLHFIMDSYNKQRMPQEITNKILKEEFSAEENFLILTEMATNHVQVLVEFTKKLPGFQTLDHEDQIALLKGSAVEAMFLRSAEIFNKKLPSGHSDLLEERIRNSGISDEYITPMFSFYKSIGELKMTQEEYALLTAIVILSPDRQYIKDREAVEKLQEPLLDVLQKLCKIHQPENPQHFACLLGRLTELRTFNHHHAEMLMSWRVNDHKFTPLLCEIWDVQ
Chain of Aryl hydrocarbon receptor (Homo sapiens) (P35869 whole entry, looked up): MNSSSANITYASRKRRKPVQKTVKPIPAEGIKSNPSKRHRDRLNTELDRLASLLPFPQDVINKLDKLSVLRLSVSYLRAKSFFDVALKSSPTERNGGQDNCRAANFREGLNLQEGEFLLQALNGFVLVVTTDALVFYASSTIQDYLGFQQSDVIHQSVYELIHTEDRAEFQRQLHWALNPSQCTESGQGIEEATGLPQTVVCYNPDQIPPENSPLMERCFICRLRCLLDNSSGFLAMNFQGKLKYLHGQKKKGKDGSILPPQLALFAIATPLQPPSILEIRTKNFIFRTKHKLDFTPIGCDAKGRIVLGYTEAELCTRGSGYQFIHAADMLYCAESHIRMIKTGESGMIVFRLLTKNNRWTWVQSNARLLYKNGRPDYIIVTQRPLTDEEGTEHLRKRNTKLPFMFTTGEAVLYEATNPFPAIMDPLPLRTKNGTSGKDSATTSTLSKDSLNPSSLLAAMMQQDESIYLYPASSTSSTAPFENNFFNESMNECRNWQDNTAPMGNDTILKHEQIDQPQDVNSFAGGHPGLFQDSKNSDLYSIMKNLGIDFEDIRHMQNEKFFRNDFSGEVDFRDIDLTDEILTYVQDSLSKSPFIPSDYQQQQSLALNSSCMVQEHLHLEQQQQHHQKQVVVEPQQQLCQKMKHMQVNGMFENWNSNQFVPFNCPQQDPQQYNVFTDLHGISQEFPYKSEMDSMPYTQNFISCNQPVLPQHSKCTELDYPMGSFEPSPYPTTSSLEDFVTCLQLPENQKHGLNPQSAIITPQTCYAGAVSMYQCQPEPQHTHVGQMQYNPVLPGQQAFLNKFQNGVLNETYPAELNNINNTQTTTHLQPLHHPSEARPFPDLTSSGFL

| Compound | Potency [1] | Potency [2] | Potency [3] | Potency [4] | Potency [5] | Potency [6] | Potency [7] | Potency [8] | Potency [9] | Potency [10] | Potency [11] | Potency [12] | Potency [13] | Potency [14] | Potency [15] | Potency [16] | Potency [17] | Potency [18] | Potency [19] | Potency [20] |
| --- | --- | --- | --- | --- | --- | --- | --- | --- | --- | --- | --- | --- | --- | --- | --- | --- | --- | --- | --- | --- |
| COC(=O)C1=C(C)NC(C)=C(C(=O)OCC(C)C)C1c1ccccc1[N+](=O)[O-] (configuration not stated) | 33.5 µM (active) and 61.1 µM (active) | 9.44 µM (active) | inactive | inactive | 23.7 µM (active) | inactive | inactive | 21.9 µM (active) and inactive | 21.9 µM (active) and inactive | inactive | inactive | – | – | – | – | – | – | – | – | – |
| Clc1ccc2cc3ccccc3cc2c1 | inactive | inactive | inactive | inactive | – | inactive | inactive | inactive | inactive | – | inactive | inactive | inactive | inactive | inactive | – | – | – | – | – |
| CCCC(c1cc(C(C)(C)C)c(O)cc1C)c1cc(C(C)(C)C)c(O)cc1C | 49.2 µM (active) | inactive | inactive | 17.6 µM (active) | – | 17.4 µM (active) | 12.5 µM (active) | 11.1 µM (active) | 19.7 µM (active) | 12.5 µM (active) | 19.7 µM (active) | – | – | – | – | – | – | – | – | – |
| Cc1cccc(CN2CCN(C(c3ccccc3)c3ccc(Cl)cc3)CC2)c1 (configuration not stated) | inactive | inactive | inactive | inactive | – | – | inactive | 26.6 µM (active) | inactive | 29.8 µM (active) | – | inactive | – | – | – | inactive | inactive | inactive | – | – |
| CCCCCCCCCCCCCC[P+](CCCC)(CCCC)CCCC (tested in a mixture with another compound) | 4.35 µM (active) | inactive | inactive | 0.277 µM (active) | – | 19.4 µM (active) | 11 µM (active) | inactive | – | 17.5 µM (active) | 22 µM (active) | inactive | – | – | inactive | – | – | inactive | inactive | – |
| CCCCCCCCCCCC[N+](C)(C)CCCCCCCCCCCC | 21.7 µM (active) | inactive | 48.6 µM (active) | 27.5 µM (active) | – | 24.3 µM (active) | 43.6 µM (active) | 17.4 µM (active) | 13.8 µM (active) | 27.5 µM (active) | – | – | 49 µM (active) | – | – | – | – | – | – | – |
| NNc1nc(-c2ccc(N)cc2)cs1 | 27.3 µM (active) | 12.2 µM (active) | inactive | inactive | – | inactive | inactive | – | inactive | 6.92 µM (active) | inactive | inactive | inactive | inactive | – | – | – | inactive | inactive | – |
| Oc1c(Cl)cc(Cl)c2cccnc12 | inactive | 4.73 µM (active) | inactive | – | – | – | inactive | – | – | – | inactive | – | – | – | – | – | – | – | – | – |
| O=S1(=O)CC(Cl)(Cl)C(Cl)(Cl)C1 | 2.17 µM (active) | inactive | 13.7 µM (active) | 5.49 µM (active) | – | 4.33 µM (active) | 1.95 µM (active) | 3.09 µM (active) | 3.89 µM (active) | 5.49 µM (active) | 9.77 µM (active) | – | – | – | 1.74 µM (active) | – | – | – | inactive | – |
| CNCc1cc(F)ccc1Oc1ccc(Cl)c(Cl)c1 | inactive | inactive | – | inactive | – | 61.1 µM (active) | inactive | – | – | 49 µM (active) | – | inactive | – | – | – | inactive | inactive | inactive | inactive | inactive |
| O=C(OCC(COC(=O)c1ccccc1)(COC(=O)c1ccccc1)COC(=O)c1ccccc1)c1ccccc1 | inactive | inactive | inactive | inactive | – | – | inactive | inactive | inactive | inactive | – | inactive | – | – | inactive | – | – | – | inactive | – |
| CCCCCCCC[N+](CCCCCCCC)(CCCCCCCC)CCCCCCCC | 21.6 µM (active) | inactive | 43.2 µM (active) | 10.9 µM (active) | – | 13.7 µM (active) | 4.89 µM (active) | 6.15 µM (active) | 6.9 µM (active) | – | 21.8 µM (active) | – | – | – | – | – | – | – | – | – |
